Assay outcomes from PubChem.
Sampled rows, rich in hits. Any-hit rate of the full collection: about 19%.
IL-1B inflam inh: inhibitors of inflammasome signaling (IL-1 beta secretion). 360,000 compounds, 4.7% hits. THP-1 LPS/ATP IL-1B secretion, AlphaLISA, 16 h; active compounds read low. activity change, % at 57.5 µM; in the data active means activity change below about -50%; inconclusive means mostly about -30% to -49%
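THP-1 cells pretreated 1 hr with compounds (up to 57.5 uM final), then stimulated with LPS (250 ng/mL final) plus ATP (1.25 mM final); secreted IL-1B measured by AlphaLISA after 16 hr, decreased signal indicating inhibition.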
HT1080-NT tox: kills 2HG-producing HT-1080-NT fibrosarcoma cells | 360,000 compounds, 1.6% hits | HT-1080-NT fibrosarcoma viability, CellTiter-Glo ATP luminescence, 48 h | Potency, µM (top dose mostly 46.1 µM), for inactives: at the top dose activity, negative = less viability, actives largely listed as cytotoxic;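 further: NT is the 2HG producing partner of a matched IDH1 knockdown line; potency means the concentration at half of the fitted maximal effect; 0% = DMSO-treated cells and -100% = media-only wells without cells; nearly all actives have a fitted effect of over 55% in size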
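Fibrosarcoma NT cells, 750 per well in 5% FBS RPMI, were exposed to compound for 48 hours. Viability: CellTiter-Glo luminescence.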
DT40 TDP1 CPT: growth inhibition of DT40 Tdp1-/-;hTDP1 cells with camptothecin (screen for TDP1 inhibitors); 420,000 compounds, 12% hits; Potency, µM (highest dose often 46.2 µM), without a hit: at the highest dose activity change, negative = growth inhibition, hits mostly inhibitors; AID 686979; chicken DT40 Tdp1-/-;hTDP1 cells + 20 nM CPT, ATP luminescence, 48 h; further: potency means the concentration at half of the fitted maximal effect; nearly all actives have a fitted effect of over 55% in size
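Cell growth measured by CellTiter-Glo luminescence after a minimum 48 h, 37 C compound exposure with 20 nM CPT in Tdp1-knockout DT40 cells stably expressing hTDP1, seeded 400/well; qHTS titration format.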
HT1080 IDH1KD tx: HT-1080 IDH1 knockdown cell toxicity (counter line) | HT-1080 IDH1 knockdown viability, ATP luminescence, 48 h | Potency, µM (doses to about 46.1 µM), inactives show at the top dose activity, negative = toxicity, hits mostly cytotoxic | 360,000 compounds, 2% hits;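 further: potency means the concentration at half of the fitted maximal effect; 0% = DMSO wells and -100% = cell-free medium wells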
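After a 2 h attachment period, IDH1KD HT-1080 cells took pin-transferred compound for 48 h at 37 °C; ATP-based luminescence after 10 min room-temperature reagent incubation reported viability.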
TDP1 cell noCPT: qHTS for Inhibitors of human tyrosyl-DNA phosphodiesterase 1 (TDP1): qHTS in cells in absence of CPT; DT40 Tdp1-/- hTDP1 cells, no CPT, ATP luminescence, 48 h; Potency, µM (titrated, usually from 46.2 µM), inactives show at the highest dose activity change, negative = growth inhibition, actives largely listed as inhibitors; 420,000 compounds, 15% hits; AID 686978, 2013; further: potency means the concentration at half of the fitted maximal effect; nearly all actives have a fitted effect of over 55% in size
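Chicken DT40 Tdp1-/- cells stably complemented with human TDP1 were seeded at 400 cells/well with DMSO in place of 20 nM camptothecin. After compound pinning, cells grew at least 48 hr at 37 °C; viability read by CellTiter-Glo luminescence.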
* hit, by the source's call; i = inactive; ? = inconclusive; . = no result shown; [ ] = remark or other dose. Unless noted, the call rests on the fitted dose curve; in most records, active means well fitted curve in the direction sought with a large enough effect; inconclusive means small, poorly fitted or top-dose-only effect, or another doubt; inactive means no such curve, though single readings can be large; an effect the other way counts as inactive or inconclusive. Unless noted, on the % scale 0 is the no-effect control and ±100 the full control effect.

SMILES	IL-1B inflam inh	HT1080-NT tox	DT40 TDP1 CPT	HT1080 IDH1KD tx	TDP1 cell noCPT
Cc1ccc(S(=O)(=O)c2c(C)c(C)c(C)[nH]c2=O)cc1	13	12%	-26%	5%	13%
CCOC(=O)c1sc(NC(=O)c2nc(SC)ncc2Cl)c(C(=O)OCC)c1C	.	.	-13%	.	5%
O=C(Nc1cccc(Cl)c1)C1CCCN(c2ncnc3c2nc2n3CCCCC2)C1 (stereo not drawn)	.	.	5.2µM*	.	?
CCCCN(CCCC)S(=O)(=O)c1ccc(C(=O)Nc2nnc(CSC)o2)cc1	63	-11%	15µM*	?	9.2µM*
CC(C)c1ccc(CN2CCN(C(=O)CSc3nnnn3C3CC3)CC2)cc1	?	?	?	-4%	12µM*
COc1cccc(-c2noc(COc3ccccc3Cl)n2)c1	.	.	17%	.	-3%
Cc1ccc(NC(=O)Cn2nnc3ccccc32)c(C)c1	5	10%	3%	0%	-12%
Cc1cccc(N2CCN(C(=O)CCCSc3nc4ccccc4[nH]3)CC2)c1C	?	?	16µM*	?	?
COc1cc(C(=O)Nc2ccc3c(c2)N(C(=O)CCN(C)C)c2ccccc2CC3)cc(OC)c1OC	-60*	?	-1%	?	-1%
CC(C)NC(=O)NC(=O)CN1C(=O)NC(Cc2c[nH]c3ccccc23)C1=O (stereo not drawn)	0	0%	-11%	-3%	3%
Cc1nc(-n2nc(C)c(Cc3ccc4c(c3)OCO4)c2C)sc1C(=O)Nc1cccc(Cl)c1	.	.	?	.	16µM*
CCCCOC(=O)C1=C(C)NC(=O)NC1c1cc2c(cc1Br)OCO2 (stereo not drawn)	?	-18%	23µM*	-7%	23µM*
O=C(NC1CC1)c1c(O)c2ccccc2[nH]c1=O	-61*	-3%	?	-2%	-14%
CCCCc1c(C)nc2c(-c3ccc(Cl)cc3)c(C)[nH]n2c1=O	.	.	4.6µM*	.	1.6µM*
C/C(=N/NC(=O)c1cc(-c2ccc(Br)s2)[nH]n1)c1ccco1	-69*	-19%	-17%	?	?
CC(=O)c1c(C)[nH]c(C(=O)COC(=O)Cc2ccccc2F)c1C	17	8%	-29%	9%	-22%
COc1ccc(C2=Nc3ccccc3N(C(=O)c3cccnc3)C2C(=O)NC2CCCC2)cc1 (stereo not drawn)	-16	4%	-5%	-9%	4%
Cc1cccc(Cn2c(=O)n(CC3CCC(C(=O)N4CCOCC4)CC3)c(=O)c3sccc32)c1 (stereo not drawn)	.	.	23µM*	.	18µM*
Cc1cccc(C2c3[nH]c4ccccc4c3CCN2C(=O)c2ccc(=O)[nH]c2)n1 (stereo not drawn)	32	-2%	6%	-4%	-22%
CC(C)Oc1ccccc1OC1(C)CCN(Cc2ccc(OC(F)(F)F)cc2)C1 (stereo not drawn)	23	-8%	?	4%	?
COc1ccc(-c2c3c(=O)n(C)c(=O)n(C)c3cn2-c2ccccc2O)cc1	40	-26%	?	-22%	-27%
Oc1ccccc1N=Nc1ccccc1O	128	?	4.6µM*	?	4.6µM*
Cc1cc(NS(=O)(=O)c2ccc(NC(=O)c3ccccc3F)cc2)nc(C)n1	.	.	-3%	.	-4%
CCN(Cc1ccccc1)c1ccc(/C=C/c2ccnc3ccccc23)cc1	.	.	?	.	11µM*
Cc1c(C(=O)NCC(C)C)sc2ncnc(NCC3CCCO3)c12 (stereo not drawn)	.	.	4%[9.04 µM]	.	-9%
SMILES	IL-1B inflam inh	HT1080-NT tox	DT40 TDP1 CPT	HT1080 IDH1KD tx	TDP1 cell noCPT
CC1CN(c2ccc(C(=O)c3ccccc3C(=O)O)cc2[N+](=O)[O-])CC(C)O1 (stereo not drawn)	-1	10%	-2%	2%	-25%
COC(=O)c1c(NC(NC(=O)C(C)C)C(Cl)(Cl)Cl)sc2c1CCCC2 (stereo not drawn)	0	8%	-21%	-2%	-2%
O=C(c1ccc(CSc2nc3ccncc3n2Cc2cccc(F)c2)cc1)N1CCCCCC1	.	.	?	.	16µM*
O=C(c1cccc(F)c1)N1CCC2(CC1)CN(c1cccc(-c3ccccc3)c1)C2	.	.	?	.	16µM*
O=C1CC(=C(c2ccccc2)c2ccccc2)C(=O)N1CCCN1CCN(c2cccc(Cl)c2)CC1	-20	-21%	?	-20%	?
O=C(NCc1ccccc1)C(c1ccc(F)cc1)N1CCN(CCN2CCOCC2)CC1 (stereo not drawn)	11	10%	-11%	?	-6%
O=C(c1[nH]c(C(F)(F)F)nc1-c1ccccc1)N1CCN(c2ccccn2)CC1	41	?	?	23µM*	?
CC1(C)NC(=O)N(CCC(=O)Nc2ccc(C(C)(C)C)cc2)C1=O	25	-2%	9%	-2%	-38%
CC(C)CN(C)C(=O)CCc1nnc(Cc2ccc(-c3ccccc3)cc2)o1	12	-16%	?	-5%	12µM*
Cc1ccc(C)c(N2CCN(C(=O)C(C)n3nc(C)c4sc5ccccc5c4c3=O)CC2)c1 (stereo not drawn)	.	.	-8%	.	-15%
COc1ccc(C(C)(C)C)cc1NC(=O)CCCN1C(=O)CN(C)C1=O	-4	8%	-10%	2%	-15%
Cc1ccc(C(=O)NC(=S)NCC2CCCO2)cc1Br (stereo not drawn)	10	-1%	?	-3%	29µM*
NCCCC[C@H](NC(=O)[C@@H]1CCCN1C(=O)[C@@H]1CSSC[C@H](N)C(=O)N[C@@H](Cc2ccccc2)C(=O)N[C@@H](Cc2ccccc2)C(=O)N[C@@H](CCC(N)=O)C(=O)N[C@@H](CC(N)=O)C(=O)N1)C(=O)NCC(N)=O	.	.	-4%	.	-5%
O=C(CCCC(=O)N1CCc2ccccc21)N1CCc2ccccc21	6	14%	-4%	9%	-11%
CN(C)c1ccc(C(=S)Nc2ccccc2)cc1	-3	2%	?	10%	16µM*
CCN1CCc2c(sc(-n3cccc3)c2C(CCC(C)C)NC(=O)NCCC(=O)OC)C1 (stereo not drawn)	.	.	?	.	26µM*
C[C@@]12C(=O)Nc3ccc(F)cc3C(=O)N1[C@H]1c3ccccc3OC[C@@H]1[C@@H]2c1ccccc1	?	-10%	?	-4%	-10%
CC(=O)c1sc(Nc2cccc(C)c2)nc1C	17	-10%	-5%	-9%	4%
CCOC(=O)c1c(NS(C)(=O)=O)sc2c1CCC(C)C2 (stereo not drawn)	0	3%	-16%	0%[9.24 µM]	?
COc1ccc(N2CCN(Cc3cc(=O)oc4cc5c(cc34)CCCC5)CC2)cc1	0	-18%	21µM*	7%	13µM*
Cc1ccc(C)c(N2CCN(CCCNc3ncnc4onc(-c5ccc(Cl)cc5)c34)CC2)c1	.	.	?	.	16µM*
CCN(CC(=O)Nc1c(F)cccc1F)C(=O)CCC(=O)c1ccc(C)cc1	3	2%	-17%	17%	-5%
O=C(CSc1nc2ccccc2o1)N/N=C/c1ccco1	-10	19%	?	7%	?
